According to paper PMC11062922 (Nature Chemical Biology, 2023):
Like-named read-outs stand apart in the source and are kept apart here.

How the values were obtained:
Design in all cases: species or system human, MV4-11 + K-562 + COLO205 + SK-N-BE2 + OVCAR-8
CDK16 = conditions: read-out: apparent Kd, n = 1
CDK2 = conditions: read-out: apparent Kd, n = 1
CDK9 = conditions: read-out: apparent Kd; compound concentrations:100 nM and 1000 nM (sheet 'Samples'); n = 1
CLK1 = conditions: read-out: apparent Kd; compound concentrations:100 nM and 1000 nM (sheet 'Samples'); n = 1
CLK2 = conditions: read-out: apparent Kd; compound concentrations:100 nM and 1000 nM (sheet 'Samples'); n = 1
CLK4 = conditions: read-out: apparent Kd; compound concentrations:100 nM and 1000 nM (sheet 'Samples'); n = 1
GSK3A = conditions: read-out: apparent Kd; compound concentrations:100 nM and 1000 nM (sheet 'Samples'); n = 1
GSK3B = conditions: read-out: apparent Kd; compound concentrations:100 nM and 1000 nM (sheet 'Samples'); n = 1
ICK = conditions: read-out: apparent Kd; compound concentrations:100 nM and 1000 nM (sheet 'Samples'); n = 1
NUAK2 = conditions: read-out: apparent Kd, n = 1
PRKCA = conditions: read-out: apparent Kd; compound concentrations:100 nM and 1000 nM (sheet 'Samples'); n = 1
PRKCB = conditions: read-out: apparent Kd; compound concentrations:100 nM and 1000 nM (sheet 'Samples'); n = 1
PRKCD = conditions: read-out: apparent Kd; compound concentrations:100 nM and 1000 nM (sheet 'Samples'); n = 1
PRKCI = conditions: read-out: apparent Kd; compound concentrations:100 nM and 1000 nM (sheet 'Samples'); n = 1
PRKCQ = conditions: read-out: apparent Kd; compound concentrations:100 nM and 1000 nM (sheet 'Samples'); n = 1
RPS6KA3 = conditions: read-out: apparent Kd; compound concentrations:100 nM and 1000 nM (sheet 'Samples'); n = 1
RPS6KA6 = conditions: read-out: apparent Kd; compound concentrations:100 nM and 1000 nM (sheet 'Samples'); n = 1
RPS6KB1 = conditions: read-out: apparent Kd; compound concentrations:100 nM and 1000 nM (sheet 'Samples'); n = 1
SLK = conditions: read-out: apparent Kd; compound concentrations:100 nM and 1000 nM (sheet 'Samples'); n = 1
STK26 = conditions: read-out: apparent Kd; compound concentrations:100 nM and 1000 nM (sheet 'Samples'); n = 1
VDAC3 = conditions: read-out: apparent Kd; compound concentrations:100 nM and 1000 nM (sheet 'Samples'); n = 1
CDC42 = conditions: read-out: apparent Kd, n = 1
DJA1 = system: T1, DJA1; conditions: read-out: apparent Kd, n = 1
T1 construct: gene DNAJA1

HSP90AA1 = conditions: read-out: apparent Kd; compound concentrations: 100 nM and 1000 nM (sheet 'Samples'), CATDS: 0.12399635685572399; n = 1
HSP90B1 = conditions: read-out: apparent Kd; compound concentrations: 100 nM and 1000 nM (sheet 'Samples'), CATDS: 0.12934168659945999; n = 1
HSPE1 = conditions: read-out: apparent Kd; compound concentrations: 100 nM and 1000 nM (sheet 'Samples'), CATDS: 0.19606542414911901; n = 1
PGK1 = conditions: read-out: apparent Kd; compound concentrations: 100 nM and 1000 nM (sheet 'Samples'), CATDS: 0.21364088639266299; n = 1
PKM = conditions: read-out: apparent Kd; compound concentrations: 100 nM and 1000 nM (sheet 'Samples'), CATDS: 0.14448823643602399; n = 1
NUAK1 = conditions: read-out: apparent Kd; compound concentrations: 100 nM and 1000 nM (sheet 'Samples'), CATDS: 0.20890182477098199; n = 1
STK3 = conditions: read-out: apparent Kd; compound concentrations: 100 nM and 1000 nM (sheet 'Samples'), CATDS: 0.13207546439769999; n = 1
STK4 = conditions: read-out: apparent Kd; compound concentrations: 100 nM and 1000 nM (sheet 'Samples'), CATDS: 0.136772712102746; n = 1
[1] = compound concentrations:100 nM and 1000 nM (sheet 'Samples')

Cn1cc(C2=C(c3cn(CCCSC(=N)N)c4ccccc34)C(=O)NC2=O)c2ccccc21 [RO0318220-000]
potency estimated from few doses (CDK16; [1]): 1720 nM
potency estimated from few doses (CDK2; [1]): 1070 nM
potency estimated from few doses (CDK9): 694 nM
potency estimated from few doses (CLK1): 785 nM
potency estimated from few doses (CLK2): 434 nM
potency estimated from few doses (CLK4): 1430 nM
potency estimated from few doses (GSK3A): 158 nM
potency estimated from few doses (GSK3B): 183 nM
potency estimated from few doses (ICK): 1720 nM
potency estimated from few doses (NUAK2; [1]): 1420 nM
potency estimated from few doses (PRKCA): 41.5 nM
potency estimated from few doses (PRKCB): 105 nM
potency estimated from few doses (PRKCD): 58.4 nM
potency estimated from few doses (PRKCI): 2280 nM
potency estimated from few doses (PRKCQ): 121 nM
potency estimated from few doses (RPS6KA3): 1300 nM
potency estimated from few doses (RPS6KA6): 33.8 nM
potency estimated from few doses (RPS6KB1): 419 nM
potency estimated from few doses (SLK): 2100 nM
potency estimated from few doses (STK26): 1480 nM
potency estimated from few doses (VDAC3): 2310 nM

Cn1cc(C2=C(c3c4n(c5ccccc35)CCCC4)C(=O)NC2=O)c2ccccc21 [RO0318259-000]
potency estimated from few doses (CDC42; compound concentrations: 100 nM and 1000 nM (sheet 'Samples'), CATDS: 0.12762221298853901): 1480 nM
potency estimated from few doses (DJA1; compound concentrations: 100 nM and 1000 nM (sheet 'Samples'), CATDS: 0.11539226669729399): 1920 nM
potency estimated from few doses (HSP90AA1): 1590 nM
potency estimated from few doses (HSP90B1): 1440 nM
potency estimated from few doses (HSPE1): 644 nM
potency estimated from few doses (PGK1): 561 nM
potency estimated from few doses (PKM): 1130 nM

CNc1nc(-c2ccc3c(N)n[nH]c3c2)cc(N2C[C@@H](C(=O)Nc3ccccc3)CC[C@H]2C)n1 [GSK2298859A]
potency estimated from few doses (CDC42; [1]): 2140 nM
potency estimated from few doses (DJA1; [1]): 880 nM
potency estimated from few doses (PRKCQ): 1800 nM

CC(C)=Cc1cccc2c1/C(=N/Nc1ccc(S(N)(=O)=O)cc1)C(=O)N2 [GW396574X]
potency estimated from few doses (CDK16; compound concentrations: 100 nM and 1000 nM (sheet 'Samples'), CATDS: 0.172165115049177): 778 nM
potency estimated from few doses (CDK2; compound concentrations: 100 nM and 1000 nM (sheet 'Samples'), CATDS: 0.26435202316191703): 366 nM
potency estimated from few doses (NUAK1): 539 nM
potency estimated from few doses (NUAK2; compound concentrations: 100 nM and 1000 nM (sheet 'Samples'), CATDS: 0.14838950263404099): 1080 nM
potency estimated from few doses (STK3): 1470 nM
potency estimated from few doses (STK4): 1330 nM
